# According to article PMC12136788:
# Residue numbers refer to the chain shown, from its start. Over roughly 24,000 sequences, “enrichment r” has its median near 0.99; the highest 2% begin near 3.7. The full list was thinned out, with the highest values kept by preference.
# T1: UNK ZnF1-3 (human, UniProt Q9C0B0 31-174)
# T1 sequence: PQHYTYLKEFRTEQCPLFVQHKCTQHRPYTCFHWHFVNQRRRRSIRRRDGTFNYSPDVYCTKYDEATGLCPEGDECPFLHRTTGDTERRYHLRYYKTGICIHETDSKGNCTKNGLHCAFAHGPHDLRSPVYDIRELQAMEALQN
# B1: chr11:80063784:80063785:+_ENSMUSG00000017686_ENSMUST00000092857|mus_mus|FALSE|FALSE (ssRNA)
# RNA: GGGAGUUCUACAGUCCGACGAUCCAUUAGGUUUCUUCCAAGGAGAGACUGAAGAACUCCAGUUUUCCCACAGCCUUUCACUCCAAUUACAUUACACCUGAACACAUUUCUCUGAGUCUGUUUUUUCUGCAGGUCAAUCUUUUUCAACAGAGGAUUGAGCAUCA
# B2: chr9:95013113:95013114:-_ENSG00000196305_ENST00000443024|hu_hu|hu_hu_hu_mus_False|58_58 (ssRNA)
# RNA: GGGAGUUCUACAGUCCGACGAUCCUCAGUCAGAAAGGGCGUGUAAGGGGCCAUCAGUCUGCACAGAGAAAGCAGGACACUAAACAAUGUCUCCAGAGCCAUGACACAGUCUUCCACCCCACUCUCACCCUUUAACCUCCUCCUCAACAGAGGAUUGAGCAUCA
# B3: 76184225_76186117_1027_CDS_ENSG00000119685_ENST00000298832|human|control|control (ssRNA)
# RNA: GGGAGUUCUACAGUCCGACGAUCCCAUUUGUUUCCAUAAUCCUCCACUUCUGGAUCGUCACAACUGACGUAAUCUCCACUUUUCUUGUUGACACUGUAGUUUGUCAGAUGCAUGAACUGGUUCCGAAUGUUCUUGGCUCCUUGCAACAGAGGAUUGAGCAUCA
# B4: chr11:31958201:31958202:+_ENSMUSG00000020297_ENSMUST00000020537|mus_mus|FALSE|FALSE (ssRNA)
# RNA: GGGAGUUCUACAGUCCGACGAUCCCAUGAGUUUGUGCAAAUCUUGCAAGCUCACCAUUGAGUGGUACUCUGUGCAUUCCUAGUUGAGAAAUGCCAACAUCACCUUCCUCUCCAAAUCAGCCUUGCCUGCCAUCGCUGUGCUUCCAACAGAGGAUUGAGCAUCA
# B5: 32462045_32462714_1507_3pUTR_ENSMUSG00000027668_ENSMUST00000091257|mouse|control|control (ssRNA)
# RNA: GGGAGUUCUACAGUCCGACGAUCACUCUUAUACACUUUCAGUACACUGGGGGUAGGAUGAAACUCAGAACAAAACUCAUCAACCAAAACAGAUAGUCGACAAAUUUCAUCUGUCAUUGCACAAGAAACCUUGUUUGCCACCUCCAACAGAGGAUUGAGCAUCA
# B6: 7395510_7396407_2237_ncRNA_ENSMUSG00000031153_ENSMUST00000132456|mouse|control|control (ssRNA)
# RNA: GGGAGUUCUACAGUCCGACGAUCAUGUUCUGCAGCUUCUUGUUCAUUUCUCGAAGGUUCUCAUCGCCUGGCUUCACUAGGUCUCUCAGGACACUGCCCAGCCCACUUCGGUCUGUGUGGCCUGCUGCCACAGACACAUCAAUCCAACAGAGGAUUGAGCAUCA
# B7: chr9:14812383:14812384:-_ENSMUSG00000031934_ENSMUST00000164273|mus_mus|mus_mus_mus_hu_True|28_28 (ssRNA)
# RNA: GGGAGUUCUACAGUCCGACGAUCAUAGCCCAGGUAGAUACACGCUAACAGUAUAAUGAUGAGUGUCAGCAGGCGGCAGCUAAUGUACUUGAUGAUUAAAUUAUUAGAGUUCUUUUUUGUCUUCAAGUACUGCUCCACAAUUGGCAACAGAGGAUUGAGCAUCA
# B8: chr11:54532911:54532912:-_ENSMUSG00000052298_ENSMUST00000064104|mus_hu|FALSE|FALSE (ssRNA)
# RNA: GGGAGUUCUACAGUCCGACGAUCGGGUCGGCAGUGAAAAGAAAAAUGUUUAAAAUAGAAAAAAAAAACUGCAAAAUGGUGUUAGCAUUCACAAAAAAGAUCAUGCGAAGAUCAGAUCCAUACUGAUUAAACAUUGAAAAUUCACAACAGAGGAUUGAGCAUCA
# B9: chr13:51246309:51246310:+_ENSMUSG00000021395_ENSMUST00000095797|mus_hu|FALSE|FALSE (ssRNA)
# RNA: GGGAGUUCUACAGUCCGACGAUCCCCACAGUGAAGCACGAGGGACAGAGCGACUGCAGCUGUGGACAGAAAACUGAGGUACUGUGUUUACAUGGUGAGUGGUCGUUACCAUCCAACAGCACAAGGCACAAAAAAUGGGCAUCACAACAGAGGAUUGAGCAUCA
# B10: chr5:144471560:144471561:-_ENSMUSG00000051306_ENSMUST00000053287|mus_hu|FALSE|FALSE (ssRNA)
# RNA: GGGAGUUCUACAGUCCGACGAUCGAGACUCCAGUAUCAGUGAAGACAAGAGACGCUGUAUCAAAAAGUGUUGUGUAAUAGAAACAUACUGUCGGCUUUACAAAUCAUGUCUGGGUUAUACAUUCAUAAUGUAAAUACUCAUCACAACAGAGGAUUGAGCAUCA
# B11: chr7:140404665:140404666:+_ENSG00000090266_ENST00000247866|hu_hu|hu_hu_hu_mus_False|18_38 (ssRNA)
# RNA: GGGAGUUCUACAGUCCGACGAUCUGCUCCUACUCGUCCAGAGAGUUUACAGUGUCAGUCCUCGUCAUCAGGAGGGAUUCCCAGUUCUUCAUCUGUCCACUGGGAAGGAUCUGGAUACGGAAAGUGACCCAGCACAGCAUCCGACAACAGAGGAUUGAGCAUCA
# B12: chr6:89793807:89793808:+_ENSG00000146278_ENST00000336032|hu_mus|FALSE|FALSE (ssRNA)
# RNA: GGGAGUUCUACAGUCCGACGAUCACUUCCCAUCCAGUGACUCGGAGGCUUUGGGAGGACACUAGGGGAAGGUGGGUCACUGAACUUUGCUCCGGCGUAAUUUUCCUUUUGGCUCACUUCUGUUAGAAAUGCUGAUUUCUUCAACAACAGAGGAUUGAGCAUCA
# B13: chr9:104153060:104153061:-_ENSG00000136897_ENST00000374865|hu_mus|FALSE|FALSE (ssRNA)
# RNA: GGGAGUUCUACAGUCCGACGAUCAUGAGAUUCCAAGCGACUCUGGAGAUCACUGGGCGGUGUGUAUGCUCGGCUUCGUAAGGGUGGACACACCAAAACAGGUUCUUUUUUCACUUCUUCCACUGUCUCUGCCACAACUGGCUCCAACAGAGGAUUGAGCAUCA
# B14: chr19:37005844:37005845:-_ENSG00000254004_ENST00000523638|hu_mus|FALSE|FALSE (ssRNA)
# RNA: GGGAGUUCUACAGUCCGACGAUCGGGAGUUUUCUUAGAUUCACUGGGUCUCUCUUCGGUAUGUUGUUUCUGAUGAGAAAGGAAGUUUCCUCUCUGGCUGAAGGCCUUCCCACAUUCCCCACACUUGUAGGACUCCCUCCUUGGCAACAGAGGAUUGAGCAUCA
# B15: 118238769_118243032_844_CDS_ENSMUSG00000005102_ENSMUST00000005233|mouse|control|control (ssRNA)
# RNA: GGGAGUUCUACAGUCCGACGAUCAGAGAAAUGGAGGAUGUCACACGAGCCAGGAGAGGGUUCACCACUACACACAGAAUACUGACGUUCUCGCCUGGACCUUCCUGAGGAGUAUGUCCGGGCUUUACCAUUUCCUACAAAGUCCAACAGAGGAUUGAGCAUCA
# B16: chr12:72179577:72179578:+_ENSG00000080371_ENST00000261263|hu_mus|motif|central (ssRNA)
# RNA: GGGAGUUCUACAGUCCGACGAUCGUUUAGCACUUAAGGUCUCUGCAGUGUUAUAAACGUAAUUGAAAAUACUGUUAAUUCGGUAACUCCAUUGGUAAAAUGAUGUGACUUGGAAUAUGGCAGUCUUCAUGUUGAGGGCAAUGACAACAGAGGAUUGAGCAUCA
# B17: chr1:150192712:150192713:-_ENSG00000143401_ENST00000314136|hu_hu|motif|central (ssRNA)
# RNA: GGGAGUUCUACAGUCCGACGAUCGCACCAUACUACACCUGUGUAAAAGUGAUCAUGUUUUAAUUAUGGGCUAAAAAUGACGGAUACAGUAAGCUUGAAUUUAAAAAAUUAAGUCUAAAUAAAUUGCUAGGGAAUUCCACAAUGCAACAGAGGAUUGAGCAUCA
# B18: chr4:25749455:25749456:-_ENSG00000091490_ENST00000264868|hu_hu|hu_hu_hu_mus_False|8_68 (ssRNA)
# RNA: GGGAGUUCUACAGUCCGACGAUCGCACUAUGACCUCUAGAAAAAUCCACAGGGGGAAAAAAUGUAAACCAAUUUACAAUGUUAUCGCCUUCCCUGUGUGUGGAGUGUUUGUCUCAAGGCUCCUUCUUGCCUUAUAAUUUGGGACAACAGAGGAUUGAGCAUCA
# B19: chr16:94690093:94690094:+_ENSMUSG00000040785_ENSMUST00000117648|mus_hu|mus_mus_mus_hu_True|18_68 (ssRNA)
# RNA: GGGAGUUCUACAGUCCGACGAUCGGGCUGGGAUGACGGACACACAGCCUCGAUUCCAGGGGGAAAAAAAAAUAGCCGAUACUAAUUAAAAAGUGUUAAUGAUUUUUGAAAAUCAGAUGUAGAUUAAAAAAGAUGAAAAGCAAACAACAGAGGAUUGAGCAUCA
# B20: chr16:11966626:11966627:-_ENSG00000103342_ENST00000563468|hu_hu|FALSE|FALSE (ssRNA)
# RNA: GGGAGUUCUACAGUCCGACGAUCUUGUAACAUGUGCACACACACUCGCACACUCAGAAUGAUCUGCCUGGGGGAAAAAUACUAAAUAUGCCUAAGGGGAAAAUGAAAAAUAAAAAAAUUCCUGUAGGUUUUCAUUAUUGUAGGCAACAGAGGAUUGAGCAUCA
# B21: chr1:150192712:150192713:-_ENSG00000143401_ENST00000314136|hu_hu|FALSE|FALSE (ssRNA)
# RNA: B17 RNA with G81U, G82A
# B22: chr4:144460044:144460045:+_ENSG00000153147_ENST00000283131|hu_mus|hu_hu_hu_mus_False|18_68 (ssRNA)
# RNA: GGGAGUUCUACAGUCCGACGAUCACGGUCCAUAGCCUGAAGAUCAACUUGCGGAUUCCAAUCUGAGUCAUACAAAAUGACUACAUCAGCAGUUGCAAGAUUGAUGCCCAGACCACCAGCACGCGUGCUUAGCAUAAAUACAAACAACAGAGGAUUGAGCAUCA
# Target: T1, UNK ZnF1-3
# Assay: nsRBNS (natural sequence RNA bind-n-seq); RBNS binding buffer (assumed for nsRBNS): 25 mM Tris pH 7.5, 150 mM KCl, 3 mM MgCl2, 0.01% Triton X-100, 500 ug/ml BSA, 20 U/ml SUPERase-In, 4 C; UNK is unkempt and MSI1 is Musashi-1; names of the RNAs are library labels; protein concentration not given here; high values mean tight binding
row,Binder,binding signal
1,B1,0.484 enrichment R
2,B2,1.48 enrichment R
3,B3,0.4 enrichment R
4,B4,0.67 enrichment R
5,B5,1.52 enrichment R
6,B6,0.526 enrichment R
7,B7,1.74 enrichment R
8,B8,4.5 enrichment R
9,B9,1.39 enrichment R
10,B10,1.01 enrichment R
11,B11,1.45 enrichment R
12,B12,0.744 enrichment R
13,B13,0.821 enrichment R
14,B14,0.845 enrichment R
15,B15,1.63 enrichment R
16,B16,0.946 enrichment R
17,B17,5.11 enrichment R
18,B18,0.719 enrichment R
19,B19,3.66 enrichment R
20,B20,3.28 enrichment R
21,B21,5.25 enrichment R
22,B22,1.01 enrichment R
